# KDM4E inh = inhibitors of human JMJD2E histone demethylase. B2RXH2. JMJD2E catalytic domain, FDH-coupled NADH fluorescence (FDH is formaldehyde dehydrogenase). Potency, µM (highest dose often 57.1 µM), usual class: inhibitors. hit rate 1.6% among 230,000; active = well fitted inhibition curve with a large enough effect, not every such curve was filed as active; inconclusive = small, poorly fitted or top-dose-only effect, or another doubt; inactive = no such curve, though single readings can be large or run the other way; note: nearly all actives have a fitted effect of over 50% in size
# Target sequence (B2RXH2 1-337 limits assumed): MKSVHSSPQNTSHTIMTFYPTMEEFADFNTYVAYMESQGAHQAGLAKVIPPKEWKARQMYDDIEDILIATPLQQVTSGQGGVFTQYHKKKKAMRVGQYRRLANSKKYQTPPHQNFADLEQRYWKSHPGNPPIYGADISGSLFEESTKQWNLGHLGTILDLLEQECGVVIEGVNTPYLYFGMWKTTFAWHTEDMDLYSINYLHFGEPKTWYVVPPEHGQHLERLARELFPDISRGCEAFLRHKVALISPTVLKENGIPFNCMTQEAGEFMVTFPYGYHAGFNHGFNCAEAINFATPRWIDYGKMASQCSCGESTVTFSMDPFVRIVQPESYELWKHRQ
# Tau ThT inhib = inhibitors of human tau fibril formation, thioflavin T binding; AID 1460; hit rate 2.1% among 270,000; P10636; Potency, µM (doses to about 57.4 µM), actives largely listed as inhibitors; recombinant tau K18 P301L, heparin-induced fibrillization, ThT fluorescence; note: nearly all actives have a fitted effect of over 55% in size
# Target sequence (P10636 561-689 P618L limits assumed): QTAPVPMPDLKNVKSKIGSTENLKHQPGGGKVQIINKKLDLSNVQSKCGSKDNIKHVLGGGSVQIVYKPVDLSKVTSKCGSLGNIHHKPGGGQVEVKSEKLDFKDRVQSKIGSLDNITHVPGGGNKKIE
#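 Fibril formation assay: tau K18 P301L at 15 uM with trace Alexa 594 label, heparin inducer 20 uM, pH 7 sodium acetate buffer, 37 C for 6 hr; endpoint ThT signal.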
# FBPA coupling cs = inhibits coupling enzyme system, counter-screen for aldolase hits; coupling enzyme system counterscreen, AmpLite Red fluorescence; activity change, negative = inhibition, % at 58.2 µM, hits read low; hit rate 0.67% among 290,000; AID 2472; in the data active = activity change below about -30%
#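 First, compound is pin-transferred into glyceraldehyde-3-phosphate coupling-enzyme reagent at 57.5 uM final and held 10 min at RT. Next, substrate, coupling system and AmpLite Red are added. After 20 min RT, fluorescence (525/598 nm) is read.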
# Tau fibril FP = blocks human tau fibril formation measured by polarization; K18 P301L tau heparin fibrillization, Alexa594 FP, 6 h; Potency, µM (highest dose often 57.7 µM), usual class: inhibitors; hit rate 0.39% among 280,000; P10636; note: nearly all actives have a fitted effect of over 55% in size
#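 K18 P301L tau (15 uM unlabeled/0.24 uM Alexa 594-labeled, final) + compound + heparin 20 uM final; 100 mM NaOAc pH 7; 6 hr 37 C; ThT 30 uM final added, 1 hr RT; FP ex 555/em 632 nm.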
# Tau fluor cs = counter-screen for tau fibril formation inhibitors | tau K18 P301L (four-repeat tau fragment) Alexa594 fluorescence, heparin fibrillization | hit rate 0.93% among 280,000 | AID 1463 | Potency, µM (series often up to 57.7 µM); note: nearly all actives have a fitted effect of over 55% in size
#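 Human K18 P301L tau (15 uM unlabeled plus 0.24 uM Alexa 594-labeled, final) in 100 mM sodium acetate pH 7 was mixed with compound and 20 uM heparin and incubated 6 hr at 37 C.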
# Numbers stand for hits; n = inactive; u = inconclusive; x = not tested or not shown; [ ] = another dose, or the depositor's remark. Hits are enriched below; roughly 3% of the tested compounds scored in any of these assays. Unless noted, calls come from the whole dose curve; as a rule, active = well fitted curve in the direction sought with a large enough effect; inconclusive = small, poorly fitted or top-dose-only effect, or another doubt; inactive = no such curve, though single readings can be large; an effect the other way counts as inactive or inconclusive.
SMILES,KDM4E inh,Tau ThT inhib,FBPA coupling cs,Tau fibril FP,Tau fluor cs
O=C(O)CSCC(=O)Nc1cc(C(F)(F)F)ccc1Cl,n,n,n,n,n
CC(C)=C1C(=O)NN(c2ccc(F)c(Cl)c2)C1=O,n,u,n,n,n
CCC(=O)N1CCc2cc(Br)cc(S(=O)(=O)CCC(=O)N3CCN(c4ccccc4F)CC3)c21,x,n,x,n,n
Cc1oc(/N=C/c2c(O)ccc3ccccc23)c(C#N)c1C,u,18µM,-30,u,n
CCOc1ccc2c(c1)-c1c(ssc1=S)C(C)(C)N2,n,12.6µM,n,n,12.6µM[quencher]
C/C(O)=C(\N=Nc1cc(C)ccc1O)C(N)=O,n,10µM,n,n,u
Cc1ccc(C(=O)c2ccc(C)cc2)cc1,n,n,n,n,n
O=C(NN1C(=O)/C(=C/C=C/c2ccco2)SC1=S)c1ccncc1,20µM,x,n,u,u
O=C(O)Cc1ccc(N=Cc2c(O)ccc3ccccc23)cc1,n,u,n,n,n
CC[C@H](C)[C@H](NC(=O)[C@H](Cc1ccc(O)cc1)NC(=O)[C@@H](NC(=O)[C@@H](N)CCCN=C(N)N)C(C)C)C(=O)N[C@@H](Cc1cnc[nH]1)C(=O)N1CCC[C@H]1C(=O)N[C@@H](Cc1ccccc1)C(=O)O,x,x,n,x,x
COc1ccc(CCNC(=O)CCc2c(C)nc3cc(-c4ccccc4OC)nn3c2C)c(OC)c1,x,u,x,n,n
COc1ccccc1CCNC(=O)C(=O)NCC(c1ccc2c(c1)OCO2)N1CCOCC1 (configuration not stated),x,n,x,n,n
COc1ccc(/C=C2\CCCc3c2nc2ccccc2c3C(=O)O)cc1OC,u,u,-33,n,n
COc1ccccc1OCCn1cc(/C=N/NC(N)=S)c2ccccc21,u,u,n,u,u
CCOc1ccccc1-c1nnc2n1N=C(c1cc(OC)cc(OC)c1)CS2,x,x,n,x,x
COc1ccc2nc(NC(=O)c3cccs3)sc2c1,u,n,n,n,n
COc1cccc(Nc2nnc(SCc3nc4ccccc4s3)s2)c1,n,u,n,n,14µM[quencher]
COc1ccc(/C=C/C(=O)c2ccccn2)cc1,u,20µM,n,n,n
CC1=CC(C)(C)Nc2ccc(OC(=O)CN3C(=O)CCC3=O)cc21,u,u,-32,n,u
O=C(Nc1ccccc1C(F)(F)F)N1CC=C(c2c[nH]c3ccccc23)CC1,x,u,x,n,18µM[quencher]
Cc1cc(C2CCCCC2)n(O)c(=O)c1,10µM,n,n,n,n
COC(=O)C1=C(C)N(CCc2ccc(OC)c(OC)c2)C(=O)/C1=C\N(C)C,n,14.1µM,n,u,n
O=C(CSc1nc2ccc(Cl)cc2[nH]1)c1ccc2c(c1)OCO2,n,n,-36,u,u
Cc1nn(-c2ccccc2)c2c1C(c1ccco1)C(C#N)=C(N)O2 (configuration not stated),14.1µM,u,n,n,n
CSCC[C@H](NC(=O)[C@H](Cc1c[nH]c2ccccc12)NC(=O)CNC(=O)[C@H](Cc1ccc(O)cc1)NC(=O)[C@H](C)NC(=O)[C@H](CCC(=O)O)NC(=O)[C@H](CCC(=O)O)NC(=O)[C@H](CCC(=O)O)NC(=O)[C@H](CCC(=O)O)NC(=O)[C@H](CCC(=O)O)NC(=O)[C@H](CC(C)C)NC(=O)[C@H](Cc1c[nH]c2ccccc12)NC(=O)[C@@H]1CCCN1C(=O)CNC(=O)[C@@H]1CCC(=O)N1)C(=O)N[C@@H](CC(=O)O)C(=O)N[C@@H](Cc1ccccc1)C(=O)NCC(=O)O,x,x,n,x,x
SMILES,KDM4E inh,Tau ThT inhib,FBPA coupling cs,Tau fibril FP,Tau fluor cs
CCOC(=O)c1nnc(-c2ccccc2)nc1NC,n,n,n,n,n
CC(C)c1ccc(C(=O)CSc2ncn[nH]2)cc1,25µM,n,n,n,n
O=C(N/N=C/c1ccccc1C(=O)O)c1ccccc1Br,n,n,n,n,n
Cc1ccc(NC(=O)/C(C#N)=C(\N)C(Cl)(Cl)Cl)nc1,u,25.1µM,n,u,n
CCCN1C(=O)C2(c3ccccc31)c1c(oc3ccc(C)cc3c1=O)C(=O)N2CCOC (configuration not stated),x,n,x,n,n
CCN(CC)CCNC(=O)c1ccc2c(c1)NC(=O)C(CS(=O)(=O)Cc1ccc(F)cc1Cl)N2 (configuration not stated),x,u,x,u,n
CC(C)CC(NC(=O)NC(CCC(=O)O)C(=O)O)C(=O)O (configuration not stated),x,x,n,x,x
CCOC(=O)COc1ccc(CC)cc1C(=O)c1ccn2nc(-c3ccc(Cl)cc3)cc2n1,x,n,x,n,n

# Bioassay records (PubChem)
